# Rows were chosen to be rich in hits. Some 2.3% of all compounds tested hit in one or more screens of this group.
# MEKK2 WT-MEK5: raises or lowers MEK5 binding to wildtype human MEKK2 PB1 domain; bead flow cytometry, Alexa488-MEK5 binding to MEKK2 WT; actives lie on both sides; binding response (% of control), % at 10 µM; 290,000 tested, 1.1% active; AID 1531; in the data active = binding response below about 67% or above about 130%; inconclusive = no clear call, values can overlap the other calls; inactive = in between
# MEKK2 mut-MEK5: signal of MEK5 binding to mutant human MEKK2 PB1 domain; bead flow cytometry, Alexa488-MEK5 binding to MEKK2 mutant; percent response, % at 10 µM; 290,000 tested, 0.35% active; in the data active = percent response above about 24%, passing the limit was not always enough
# MEKK3 PB1 HTS: MEKK3-MEK5 PB1 interaction, increase or decrease | bead-based flow cytometry, Alexa488-MEK5 binding to MEKK3; actives lie on both sides; 0 = blocked by unlabeled MEK5, 100 = vehicle | 290,000 tested, 1.4% active | Q99759 | binding response (% of control), % at 10 µM;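 active = binding response more than 3 SD above or below the average of its plate-row segment, actives on both sides; inconclusive = wells at one plate position flagged as instrument error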;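 also: Alexa488 bead fluorescence after subtracting the streptavidin-only scavenger bead signal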
# UBC13 inh: human UBC13 polyubiquitination inhibition; inhibition, % at 20 µM; AID 485273; 330,000 tested, 0.47% active; UBC13 polyubiquitin chain formation, TR-FRET; in the data active = inhibition above about 45%, passing the limit was not always enough; inconclusive = no clear call, values can overlap the other calls
# MEKK2wt confirm: raises or lowers MEK5 binding to wildtype human MEKK2, retest. shares compounds with MEKK3 PB1 HTS. binding response (% of control), % at 10 µM. AID 1892. bead flow cytometry, Alexa488-MEK5 binding to MEKK2 WT; actives lie on both sides. 5,900 tested, 2.4% active; in the data active = binding response below about 16% or above about 210%; inactive = in between
# MEKK2mut confirm: signal of MEK5 binding to mutant human MEKK2, retest; shares compounds with MEKK3 PB1 HTS; bead flow cytometry, Alexa488-MEK5 binding to MEKK2 mutant; percent response, % at 10 µM; 5,900 tested, 2% active; AID 1893; in the data active = percent response mostly above about 71%, no sharp cut-off; inactive = mostly below about 38%;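 also: higher means compound restores mutant binding toward wildtype level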
# MEKK3 confirm: MEKK3-MEK5 PB1 inhibition, single concentration confirmation; shares compounds with MEKK3 PB1 HTS; bead flow cytometry, Alexa488-MEK5 binding to MEKK3; hits give low values; binding response (% of control), % at 10 µM; 5,900 tested, 1.8% active;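 active = binding response below 72% of control, or above a set upper limit, though filed actives all read lower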;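 also: 100% = DMSO only wells and 0% = binding blocked by excess unlabeled MEK5; lower values mean stronger disruption of MEK5 binding to MEKK3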
# * = called active by the depositor; ? = inconclusive; / = not tested or not shown; [ ] = another dose, or the depositor's remark.
SMILES,MEKK2 WT-MEK5,MEKK2 mut-MEK5,MEKK3 PB1 HTS,UBC13 inh,MEKK2wt confirm,MEKK2mut confirm,MEKK3 confirm
CCOc1ccc(N2C(N)=NC(N)=NC2(C)C)cc1,107,15,111,2,/,/,/
CC(C)NC(=O)CN1CCC(c2nc3ccccc3[nH]2)CC1,101,1,100,6,/,/,/
O=C(Nc1nccs1)c1ccc(-c2ccc(Cl)cc2)o1,3.0*[inhibitor],-26,3.0*[inhibitor],25,105,0,99
CCOC(=O)C1CCCN(c2nc3ccccc3nc2NS(=O)(=O)c2ccc(C)cc2)C1 (centres undefined),/,/,/,-3,/,/,/
Cc1ccc(NC(=O)COC(=O)CC2CCCC2)cc1Cl,82,-3,70*[inhibitor],10,100,0,97
Cn1c(=O)[nH]c(=O)c2c1nc(SCCO)n2CCCc1ccccc1,98,-2,96,0,/,/,/
CN1CCN(c2ccccc2NC(=O)c2cc3c(s2)-c2ccccc2OC3)CC1,146*,21,101,1,172,37,107
N#CCCNC(=O)Cn1c(COc2ccc(Cl)cc2)nc2ccccc21,108,1,143*,18,96,0,97
CC1=CC(=O)c2ccccc2C1=O,103,-2,82,-4,/,/,/
O=[N+]([O-])c1cc(CN2CCCC2)ccc1Sc1ccc(Cl)cc1,149*,34,109,18,122,15,105
C#CCOCCOCCOCCNc1nc(N2CCN(C(=O)[C@H](CCCCN)n3cc(C(N)[C@H](C)CC)nn3)CC2)nc(N2CCN(C(=O)[C@H](CCC(=O)O)n3cc(C(N)[C@H](C)CC)nn3)CC2)n1 (some centres undefined),106,1,100,11,/,/,/
CCc1ccc(NC(=O)C2CC(=O)N=C(N)S2)cc1 (centres undefined),97,-1,99,8,/,/,/
CC(=O)NC(CC(=O)NNC(=O)c1cccs1)c1ccccc1 (centres undefined),/,/,/,-8,/,/,/
CCCn1c(O)c(C=Nc2ccccc2)sc1=S,82,-7,100,5,/,/,/
COc1cc(CN2CCNC(=O)C2CC(=O)NCc2csc(C(C)C)n2)cc(OC)c1 (centres undefined),91,-8,100,-3,/,/,/
c1ccc(C(c2ccccc2)c2noc(CN3CCC(c4ccncc4)CC3)n2)cc1,89,-8,95,7,/,/,/
CCOC(=O)c1sc(SC)c2c1CCC/C2=N/OC,118,30,131*,-2,99,0,102
O=C(CSc1ccc2c(c1)OCCO2)Nc1ccc(N2CCOCC2)cc1,89,-5,79,14,/,/,/
Cc1cc(C(=O)c2cnc(/N=C/N(C)C)s2)cc(C)c1O,0.0*[inhibitor],-17,0.0*[inhibitor],-25,109,4,104
CCOC(=O)c1nnn2c1nc(SCC(C)=O)c1ccccc12,138*,32,132*,6,99,-4,100
Cc1nn(CC(=O)NC(C)C)c(C)c1[N+](=O)[O-],79,-8,69*[inhibitor],3,105,13,103
COc1ccc(OC)c(N2Cc3cc(C)c(C)cc3C2)c1,10*[inhibitor],-27,8.0*[inhibitor],-33,91,-5,98
Cc1cc(C)n2nc(SCC(=O)NCc3ccco3)nc2n1,87,-7,77*[inhibitor],5,104,3,101
Cc1c(/C=N\NC(=O)C2COc3ccccc3O2)c2ccccc2n1C (centres undefined),26*[inhibitor],15,96,/,101,9,102
CCc1ccc(C2CC(c3ccc(Cl)cc3)n3nc(N)nc3N2)cc1 (centres undefined),98,2,100,0,/,/,/
CC(C)(O)C#Cc1ccc(C(=O)N2CCN(c3ccc(Cl)cc3)CC2)cc1,55,-15,49*[inhibitor],-5,103,-1,103
CCCCCC(=O)N=Nc1c(O)[nH]c2ccc([N+](=O)[O-])cc12,100,-2,95,-6,/,/,/
